# Reference: PubChem BioAssay
# Several values for one entry are separate records, joined by “and”; a condition that tells them apart may be missing. Equal entries are not always repeated. Records with an inconclusive call do not appear. The source holds several records for some structures; these can differ, active in one and inactive in another. Activity calls are given as the source filed them.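 How the source made its calls, unless noted: active means z-score of at least 1.8 in each of two replicates, scored against plate mean and spread of sample wells; inactive means the rest.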
# Legend:
# [1] = SU-DIPG-VI glioma cell viability, MIPE4.0 library, CellTiter-Glo luminescence, qHTS (AID 1347066; cut-off not given, nearly all actives have AC50 up to about 30 µM;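 further: cells exposed to compound for 48 hours before readout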); conditions: CellTiter-Glo ATP luminescence
# [2] = biological target: Mitogen-activated protein kinase 7 (Homo sapiens) (UniProt Q13164); assay: ERK5 transactivation activators in reporter cells, primary screen, cell-based, HTS (AID 1508626;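 active means luciferase signal above three times the same-plate solvent-only control wells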;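 further: luciferase driven by Gal4-ERK5 fusion binding five Gal4 sites before minimal TATA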); conditions: HeLa Gal4-ERK5 transactivation, 18 h, at 5 µM, stronger effect = higher value
# Chain of Mitogen-activated protein kinase 7 (Homo sapiens) (Q13164 whole entry, looked up, the tested form may be a part): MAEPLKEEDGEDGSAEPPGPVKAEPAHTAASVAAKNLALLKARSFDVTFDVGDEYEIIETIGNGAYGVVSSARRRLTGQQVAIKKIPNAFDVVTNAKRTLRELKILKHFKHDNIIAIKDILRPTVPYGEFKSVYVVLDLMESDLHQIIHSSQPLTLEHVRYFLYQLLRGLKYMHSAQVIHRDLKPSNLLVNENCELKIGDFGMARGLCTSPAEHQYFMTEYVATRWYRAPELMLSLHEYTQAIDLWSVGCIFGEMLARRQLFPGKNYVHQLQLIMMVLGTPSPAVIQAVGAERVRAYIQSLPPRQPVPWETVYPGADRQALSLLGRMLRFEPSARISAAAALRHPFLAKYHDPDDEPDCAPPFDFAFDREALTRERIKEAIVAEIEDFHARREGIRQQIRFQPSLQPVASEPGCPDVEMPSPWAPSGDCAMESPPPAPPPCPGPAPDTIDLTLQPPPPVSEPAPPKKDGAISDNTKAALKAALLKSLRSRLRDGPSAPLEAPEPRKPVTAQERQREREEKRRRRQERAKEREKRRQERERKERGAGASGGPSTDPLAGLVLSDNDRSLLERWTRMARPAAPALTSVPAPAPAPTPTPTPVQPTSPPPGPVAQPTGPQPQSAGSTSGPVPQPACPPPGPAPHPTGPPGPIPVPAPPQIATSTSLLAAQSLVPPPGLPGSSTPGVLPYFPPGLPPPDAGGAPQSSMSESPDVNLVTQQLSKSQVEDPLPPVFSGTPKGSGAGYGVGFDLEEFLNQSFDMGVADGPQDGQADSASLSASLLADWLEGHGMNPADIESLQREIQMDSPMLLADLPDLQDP
# [3] = sensitizers of A549 cells to miR-34 induction, primary screen, imaging, A549 dox-inducible miR-34, nuclei and caspase counts (AID 1347080;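 active means compounds whose cell count with miR-34 switched on is under 0.7 times the count with it off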); conditions: A549 miR-34 inducible, Hoechst nuclei count, 48 h
# [4] = phospholipid biosynthesis inhibitors in animal cells, primary screen, cell-based, LOPAC library, screen 4 (AID 1347384; call rule not given here); conditions: phospholipid biosynthesis inhibition screen, at 10 µM
# [5] = survival rescue of mitochondrial mutant cells in low glucose, primary screen, MELAS cybrids, Rieske KO mouse fibroblasts, CellTiter-Glo (AID 1508586;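 active means mean z-score across replicates of 1.96 or higher in either the MELAS or the Rieske mutant cell line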;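 further: z relative to plate mean and SD of compound and empty wells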)
# [6] = biological target: NAD(+) hydrolase SARM1 (Homo sapiens) (UniProt Q6SZW1); assay: SARM1 TIR NADase inhibitors, cell lysate, NAD-Glo luminescence (AID 1508614;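 active means compound whose remaining NAD level is above about 45 nM, limit read from the data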); conditions: SAM-TIR HEK293T lysate NADase, at 1 µM, stronger effect = higher value
# Chain of NAD(+) hydrolase SARM1 (Homo sapiens) (Q6SZW1 whole entry, looked up): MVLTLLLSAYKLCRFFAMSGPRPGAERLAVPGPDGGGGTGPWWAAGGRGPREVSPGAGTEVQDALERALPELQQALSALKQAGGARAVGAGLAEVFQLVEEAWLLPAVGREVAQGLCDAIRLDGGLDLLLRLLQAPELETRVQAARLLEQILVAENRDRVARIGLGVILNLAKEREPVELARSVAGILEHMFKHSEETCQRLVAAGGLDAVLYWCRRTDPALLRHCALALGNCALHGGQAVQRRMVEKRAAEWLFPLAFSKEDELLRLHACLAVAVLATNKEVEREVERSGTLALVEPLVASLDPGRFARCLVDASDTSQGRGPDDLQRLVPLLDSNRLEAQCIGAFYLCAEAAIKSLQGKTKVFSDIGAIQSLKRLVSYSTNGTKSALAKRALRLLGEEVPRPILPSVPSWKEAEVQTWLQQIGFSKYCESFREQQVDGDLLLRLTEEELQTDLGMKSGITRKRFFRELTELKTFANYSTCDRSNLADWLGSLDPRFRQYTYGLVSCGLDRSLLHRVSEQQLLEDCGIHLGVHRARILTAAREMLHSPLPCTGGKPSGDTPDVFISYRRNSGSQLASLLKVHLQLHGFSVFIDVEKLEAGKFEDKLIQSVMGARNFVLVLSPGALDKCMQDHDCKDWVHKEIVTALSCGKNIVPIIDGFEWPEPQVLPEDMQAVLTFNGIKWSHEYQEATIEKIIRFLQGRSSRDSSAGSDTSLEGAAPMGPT
# [7] = viability rescue of complex I mutant cybrids, primary screen, cell-based, galactose medium, ATP luminescence (AID 1645843); conditions: complex I mutant cybrid cells, 72 h, stronger effect = higher value;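 further: positive z means more ATP and so rescue of galactose-driven cybrid death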
# [8] = JHH-DIPG-1 glioma cell viability, MIPE5.0 library, CellTiter-Glo luminescence, qHTS (AID 1347067; cut-off not given, nearly all actives have AC50 up to about 26 µM;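 further: cells exposed to compound for 48 hours before readout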); conditions: JHH-DIPG-1 glioma viability, CellTiter-Glo ATP luminescence
# [9] = SU-DIPG-XXV glioma cell viability, MIPE5.0 library, qHTS (AID 1347068; cut-off not given, nearly all actives have IC50 up to about 30 µM)
# [10] = modifiers of HSF1 nuclear foci, imaging, Selleck Cancer Library (AID 1347162; in the data active means plate-normalised HSF1 focus index below about 0.46); conditions: human cells, at 10 µM; SSMD: measured here: HSF1 foci SSMD mean; cell count: measured here: cell number; plate-normalised HSF1 focus index: stronger effect = lower value
# [11] = inhibitors of Cryptococcus chitosan production, flow cytometry, Cibacron Brilliant Red staining (AID 1347148; call rule not given here;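 further: compound exposure lasted three days at 37 degrees C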); conditions: Cryptococcus neoformans chitosan, stronger effect = lower value; at 10 µM unless noted
# [12] = stronger effect = lower value, cell number ratio, induced over uninduced
# [13] = measured here: relative caspase fold change +Dox/-Dox
# [14] = measured here: total cells with miR-34 induction, stronger effect = lower value
# [15] = measured here: total cells without miR-34 induction
# [16] = MELAS cybrid survival, CellTiter-Glo 48 h, stronger effect = higher value
# [17] = Rieske KO mouse fibroblast survival, CellTiter-Glo 72 h
smiles,measurement,setting,value
CC1(C)O[C@H]2CC(=O)OC[C@]23[C@H]2CC[C@@]4(C)[C@H](c5ccoc5)OC(=O)[C@H]5O[C@]54[C@]2(C)C(=O)C[C@@H]13,outcome,[1],inactive
same,luciferase signal,[2],80 AU (inactive)
C=CCc1ccccc1OCC(O)CNC(C)C (centres undefined),fold change,[3]; [12],0.963 (inactive) and 0.998 (inactive) and 0.909 (inactive)
same,fold change,[3]; [13],1.1 and 1.18 and 0.556
same,cell count,[3]; [14],10100 and 7510 and 7890
same,cell count,[3]; [15],10500 and 7520 and 8680
same,outcome,[4],inactive
same,z-score,[5]; [16],-0.407 (inactive) and -0.689 (inactive)
same,z-score,[5]; [17],-0.409 and 0.651
same,remaining NAD,[6],10 nM (inactive)
same,luciferase signal,[2],60 AU (inactive)
same,z-score,[7],-0.345 (inactive) and 0.39 (inactive)
Cc1nnc(SCC2=C(C(=O)O)N3C(=O)[C@@H](NC(=O)Cn4cnnn4)[C@H]3SC2)s1,fold change,[3]; [12],1.03 (inactive) and 0.804 (inactive) and 0.912 (inactive)
same,fold change,[3]; [13],1.87 and 0.957 and 4.16
same,cell count,[3]; [14],10400 and 8100 and 11000
same,cell count,[3]; [15],10100 and 12000
same,outcome,[4],inactive
same,z-score,[5]; [16],0.651 (inactive)
same,z-score,[5]; [17],0.288
same,remaining NAD,[6],10 nM (inactive)
same,luciferase signal,[2],28 AU (inactive)
same,z-score,[7],-0.3 (inactive)
Cc1nccn1CC1CCc2c(c3ccccc3n2C)C1=O (centres undefined),outcome,[1],inactive
same,z-score,[5]; [16],-0.478 (inactive) and 0.555 (inactive) and 0.267 (inactive)
same,z-score,[5]; [17],0.23 and 0.514 and 0.91
same,remaining NAD,[6],10 nM (inactive)
same,z-score,[7],0.415 (inactive) and 0.495 (inactive) and 0.69 (inactive)
COc1cc(C(=O)NS(=O)(=O)c2ccccc2C)ccc1Cc1cn(C)c2ccc(NC(=O)OC3CCCC3)cc12,outcome,[8],inactive
same,outcome,[9],inactive
same,z-score,[5]; [16],-0.216 (inactive) and 0.374 (inactive) and -0.157 (inactive)
same,z-score,[5]; [17],0.567 and -0.073 and 0.0854
same,z-score,[7],1.64 (inactive) and 1.23 (inactive)
Nc1ccc(S(=O)(=O)Nc2ccnn2-c2ccccc2)cc1,fold change,[3]; [12],0.969 (inactive) and 0.9 (inactive)
same,fold change,[3]; [13],1.76 and 1.07
same,cell count,[3]; [14],10100 and 7980
same,cell count,[3]; [15],10500 and 8860
same,outcome,[4],inactive
same,z-score,[5]; [16],-0.791 (inactive)
same,z-score,[5]; [17],-0.133
same,remaining NAD,[6],10 nM (inactive)
same,luciferase signal,[2],96 AU (inactive)
same,z-score,[7],0.735 (inactive)
CC(C)NNC(=O)c1ccncc1,fold change,[3]; [12],1.01 (inactive) and 0.987 (inactive) and 0.902 (inactive)
same,fold change,[3]; [13],0.707 and 0.895 and 1.13
same,cell count,[3]; [14],10400 and 9260 and 10200
same,cell count,[3]; [15],10300 and 9380 and 11300
same,outcome,[4],inactive
same,z-score,[5]; [16],-0.146 (inactive) and 0.243 (inactive)
same,z-score,[5]; [17],-0.0689 and -0.0455
same,remaining NAD,[6],10 nM (inactive)
same,luciferase signal,[2],60 AU (inactive)
same,z-score,[7],0.54 (inactive) and 0.67 (inactive)
Nc1nc(F)nc2c1ncn2[C@@H]1O[C@H](CO)[C@@H](O)[C@@H]1O,outcome,[8],inactive
same,fold change,[3]; [12],1.1 (inactive) and 1.04 (inactive)
same,fold change,[3]; [13],0.763 and 0.78
same,cell count,[3]; [14],2060 and 1630
same,cell count,[3]; [15],1870 and 1560
same,SSMD,[10],0.111
same,cell count,[10],6840
same,plate-normalised HSF1 focus index,[10],1.01 (inactive)
same,z-score,[5]; [16],4.36 (active)
same,z-score,[5]; [17],1.07
same,z-score,[7],0.045 (inactive) and -0.22 (inactive)
C[N+](C)(C)CCCCCC[N+](C)(C)C,fold change,[3]; [12],0.986 (inactive) and 1.01 (inactive) and 0.859 (inactive)
same,fold change,[3]; [13],0.977 and 0.809 and 0.908
same,cell count,[3]; [14],10300 and 10200 and 8850
same,cell count,[3]; [15],10500 and 10100 and 10300
same,outcome,[4],inactive
same,z-score,[5]; [16],0.935 (inactive)
same,z-score,[5]; [17],0.174
same,remaining NAD,[6],10 nM (inactive)
same,luciferase signal,[2],52 AU (inactive)
same,z-score,[7],0.205 (inactive) and 0.235 (inactive)
CS(=O)(=O)Nc1ccc([N+](=O)[O-])cc1Oc1ccccc1,outcome,[9],inactive
same,fold fluorescence,[11],4.45 [at 162.2 µM] (inactive)
same,outcome,[4],inactive
same,z-score,[5]; [16],-0.305 (inactive) and 0.634 (inactive) and -0.303 (inactive)
same,z-score,[5]; [17],1.18 and 0.441 and -0.993
same,remaining NAD,[6],10 nM (inactive)
same,luciferase signal,[2],60 AU (inactive)
same,z-score,[7],1.54 (inactive) and 2.81 (active) and 0.735 (inactive)
CO[C@@]1(NC(=O)CSCC#N)C(=O)N2C(C(=O)O)=C(CSc3nnnn3C)CS[C@@H]21,fold change,[3]; [12],1.01 (inactive) and 0.961 (inactive)
same,fold change,[3]; [13],1.5 and 1.13
same,cell count,[3]; [14],11000 and 9300
same,cell count,[3]; [15],10900 and 9680
same,outcome,[4],inactive
same,z-score,[5]; [16],-0.493 (inactive)
same,z-score,[5]; [17],-0.322
same,remaining NAD,[6],10 nM (inactive)
same,luciferase signal,[2],108 AU (inactive)
same,z-score,[7],0.77 (inactive)
CC1=C(C(=O)O)N2C(=O)[C@@H](NC(=O)[C@H](N)C3=CCC=CC3)[C@H]2SC1,outcome,[1],inactive
same,remaining NAD,[6],10 nM (inactive)
same,luciferase signal,[2],48 AU (inactive)
Cc1nc2n(c(=O)c1CCN1CCC(c3noc4cc(F)ccc34)CC1)CCCC2,outcome,[1],inactive
same,z-score,[5]; [16],1.35 (inactive) and -1.13 (inactive) and -0.64 (inactive)
same,z-score,[5]; [17],0.0817 and 0.437 and -0.833
same,remaining NAD,[6],10 nM (inactive)
same,z-score,[7],-1.22 (inactive) and -0.71 (inactive)
C[C@H]1c2cccc(O)c2C(O)=C2C(=O)[C@]3(O)C(O)=C(C(N)=O)C(=O)[C@@H](N(C)C)[C@@H]3[C@@H](O)[C@@H]21,fold change,[3]; [12],0.948 (inactive) and 0.723 (inactive) and 0.815 (inactive)
same,fold change,[3]; [13],0.896 and 4.48 and 1.65
same,cell count,[3]; [14],1440 and 3910 and 7870
same,cell count,[3]; [15],1520 and 5410 and 9650
same,outcome,[4],inactive
same,z-score,[5]; [16],0.0416 (inactive) and -0.292 (inactive)
same,z-score,[5]; [17],-2.32 and -1.86
same,remaining NAD,[6],10 nM (inactive)
same,luciferase signal,[2],64 AU (inactive)
same,z-score,[7],2.63 (active) and 2.23 (active)
